# Compound: C#CCNC(=O)CCSSCCC(=O)NCCc1ccc(C=O)c(C=O)c1
# Assay: lysine labeling ratio R10:1 (500 µM / 50 µM probe), SILAC-ABPP in living cells; higher = lower intrinsic lysine reactivity toward the probe, active = 2 or less
# Details: HeLa; probe concentrations 500 vs 50 µM
# Outline: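 With forward and reverse label swaps, light and heavy SILAC HeLa cells, alive and in PBS at room temperature, were exposed to either 500 µM or 50 µM of an alkyne-tagged lysine probe bearing a disulfide link. After mixing, lysates were clicked to biotin-azide, cut with trypsin, pulled down on neutravidin, freed with DTT, alkylated and analysed on a TIMS-TOF Pro by LC-MS/MS. The per-lysine value R is the median over forward and reverse replicates of the filtered median high-probe/low-probe MS1 peptide ratio. It is capped at 20.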
# Chain of UniProt Q8NC51 (Q8NC51 whole entry): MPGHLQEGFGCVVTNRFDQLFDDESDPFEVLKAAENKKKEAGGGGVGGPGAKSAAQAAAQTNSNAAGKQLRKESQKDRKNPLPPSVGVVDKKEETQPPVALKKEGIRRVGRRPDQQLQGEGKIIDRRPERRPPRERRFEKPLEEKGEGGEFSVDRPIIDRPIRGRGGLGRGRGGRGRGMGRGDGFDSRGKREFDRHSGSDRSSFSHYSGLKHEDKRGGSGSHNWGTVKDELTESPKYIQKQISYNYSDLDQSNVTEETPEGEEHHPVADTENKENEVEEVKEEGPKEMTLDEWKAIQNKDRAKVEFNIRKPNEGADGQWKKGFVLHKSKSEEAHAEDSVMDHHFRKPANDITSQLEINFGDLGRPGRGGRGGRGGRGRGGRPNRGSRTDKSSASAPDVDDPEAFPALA
# Chain of UniProt Q7Z3B1 (Q7Z3B1 whole entry, looked up): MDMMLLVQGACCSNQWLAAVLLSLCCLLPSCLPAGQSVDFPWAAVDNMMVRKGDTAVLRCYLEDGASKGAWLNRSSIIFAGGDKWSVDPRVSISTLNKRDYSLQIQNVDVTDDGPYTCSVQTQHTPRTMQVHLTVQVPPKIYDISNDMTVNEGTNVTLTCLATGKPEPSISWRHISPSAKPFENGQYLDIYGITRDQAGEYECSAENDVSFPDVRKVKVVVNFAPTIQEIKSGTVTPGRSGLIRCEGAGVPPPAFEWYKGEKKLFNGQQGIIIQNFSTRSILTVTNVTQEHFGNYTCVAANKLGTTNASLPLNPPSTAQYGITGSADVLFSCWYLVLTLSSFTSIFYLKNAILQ
# Chain of UniProt P27816 (P27816 whole entry): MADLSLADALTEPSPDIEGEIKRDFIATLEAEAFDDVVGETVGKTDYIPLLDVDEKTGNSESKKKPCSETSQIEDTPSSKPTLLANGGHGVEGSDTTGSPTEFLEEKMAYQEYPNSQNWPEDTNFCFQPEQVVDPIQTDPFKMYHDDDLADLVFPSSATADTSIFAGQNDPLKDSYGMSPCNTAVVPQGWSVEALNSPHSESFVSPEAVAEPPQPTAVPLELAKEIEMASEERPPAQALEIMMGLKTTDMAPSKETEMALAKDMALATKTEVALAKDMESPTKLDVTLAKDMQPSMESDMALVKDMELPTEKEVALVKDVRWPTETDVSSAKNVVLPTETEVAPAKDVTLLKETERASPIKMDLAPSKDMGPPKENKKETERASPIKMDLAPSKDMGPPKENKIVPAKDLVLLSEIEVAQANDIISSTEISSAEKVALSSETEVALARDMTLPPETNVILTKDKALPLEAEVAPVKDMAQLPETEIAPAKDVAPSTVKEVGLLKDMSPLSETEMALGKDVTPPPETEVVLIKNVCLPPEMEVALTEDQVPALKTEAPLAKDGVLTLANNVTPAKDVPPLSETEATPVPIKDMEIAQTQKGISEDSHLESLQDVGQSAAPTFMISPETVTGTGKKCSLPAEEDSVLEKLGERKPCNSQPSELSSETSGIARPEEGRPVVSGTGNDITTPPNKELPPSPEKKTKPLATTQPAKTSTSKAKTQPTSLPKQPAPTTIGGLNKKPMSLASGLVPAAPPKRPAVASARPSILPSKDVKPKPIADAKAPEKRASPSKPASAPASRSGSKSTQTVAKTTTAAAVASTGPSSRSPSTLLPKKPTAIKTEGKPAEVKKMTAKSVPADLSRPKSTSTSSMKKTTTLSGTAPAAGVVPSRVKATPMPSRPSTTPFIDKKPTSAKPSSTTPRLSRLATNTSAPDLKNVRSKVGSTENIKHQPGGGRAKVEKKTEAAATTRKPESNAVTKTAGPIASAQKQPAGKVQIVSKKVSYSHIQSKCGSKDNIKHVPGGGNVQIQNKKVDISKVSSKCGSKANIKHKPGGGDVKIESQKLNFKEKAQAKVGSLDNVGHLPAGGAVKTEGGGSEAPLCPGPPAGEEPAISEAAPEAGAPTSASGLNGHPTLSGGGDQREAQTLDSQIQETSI
# Chain of UniProt P06213 (P06213 whole entry): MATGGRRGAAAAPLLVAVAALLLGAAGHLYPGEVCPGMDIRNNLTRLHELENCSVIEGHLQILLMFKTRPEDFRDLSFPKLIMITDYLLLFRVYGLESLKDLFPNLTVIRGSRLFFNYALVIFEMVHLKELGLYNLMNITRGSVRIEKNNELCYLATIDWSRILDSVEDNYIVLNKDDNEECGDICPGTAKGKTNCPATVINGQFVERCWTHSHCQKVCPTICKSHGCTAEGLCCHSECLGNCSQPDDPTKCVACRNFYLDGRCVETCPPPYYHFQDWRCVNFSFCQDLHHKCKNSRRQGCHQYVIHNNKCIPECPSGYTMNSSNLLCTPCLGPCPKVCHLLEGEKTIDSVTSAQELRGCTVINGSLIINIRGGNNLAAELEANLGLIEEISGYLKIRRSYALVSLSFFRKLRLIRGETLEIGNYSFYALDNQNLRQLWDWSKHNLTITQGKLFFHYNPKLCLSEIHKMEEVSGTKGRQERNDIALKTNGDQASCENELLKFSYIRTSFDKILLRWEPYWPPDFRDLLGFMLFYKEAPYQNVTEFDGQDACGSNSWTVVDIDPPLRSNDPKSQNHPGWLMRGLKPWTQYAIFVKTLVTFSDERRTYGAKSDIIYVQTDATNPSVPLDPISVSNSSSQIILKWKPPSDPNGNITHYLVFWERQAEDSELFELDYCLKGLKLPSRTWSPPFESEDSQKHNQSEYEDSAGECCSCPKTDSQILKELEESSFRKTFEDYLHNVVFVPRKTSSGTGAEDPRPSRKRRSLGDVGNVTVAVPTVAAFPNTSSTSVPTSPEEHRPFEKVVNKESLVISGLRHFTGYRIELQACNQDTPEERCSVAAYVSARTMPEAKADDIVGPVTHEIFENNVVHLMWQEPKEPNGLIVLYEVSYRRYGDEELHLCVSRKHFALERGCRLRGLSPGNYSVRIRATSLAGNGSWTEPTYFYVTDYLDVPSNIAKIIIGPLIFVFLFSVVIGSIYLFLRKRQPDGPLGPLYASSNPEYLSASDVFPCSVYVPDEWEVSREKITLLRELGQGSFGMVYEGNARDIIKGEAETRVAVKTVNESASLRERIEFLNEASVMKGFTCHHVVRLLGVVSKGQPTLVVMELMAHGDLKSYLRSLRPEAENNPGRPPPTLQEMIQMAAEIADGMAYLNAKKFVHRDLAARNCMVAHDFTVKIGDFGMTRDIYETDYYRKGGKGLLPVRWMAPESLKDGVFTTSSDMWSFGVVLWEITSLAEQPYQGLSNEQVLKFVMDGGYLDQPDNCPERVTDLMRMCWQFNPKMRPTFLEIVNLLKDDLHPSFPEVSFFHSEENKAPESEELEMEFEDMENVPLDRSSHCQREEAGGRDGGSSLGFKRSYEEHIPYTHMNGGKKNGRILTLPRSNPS
# Chain of UniProt P55285 (P55285 whole entry): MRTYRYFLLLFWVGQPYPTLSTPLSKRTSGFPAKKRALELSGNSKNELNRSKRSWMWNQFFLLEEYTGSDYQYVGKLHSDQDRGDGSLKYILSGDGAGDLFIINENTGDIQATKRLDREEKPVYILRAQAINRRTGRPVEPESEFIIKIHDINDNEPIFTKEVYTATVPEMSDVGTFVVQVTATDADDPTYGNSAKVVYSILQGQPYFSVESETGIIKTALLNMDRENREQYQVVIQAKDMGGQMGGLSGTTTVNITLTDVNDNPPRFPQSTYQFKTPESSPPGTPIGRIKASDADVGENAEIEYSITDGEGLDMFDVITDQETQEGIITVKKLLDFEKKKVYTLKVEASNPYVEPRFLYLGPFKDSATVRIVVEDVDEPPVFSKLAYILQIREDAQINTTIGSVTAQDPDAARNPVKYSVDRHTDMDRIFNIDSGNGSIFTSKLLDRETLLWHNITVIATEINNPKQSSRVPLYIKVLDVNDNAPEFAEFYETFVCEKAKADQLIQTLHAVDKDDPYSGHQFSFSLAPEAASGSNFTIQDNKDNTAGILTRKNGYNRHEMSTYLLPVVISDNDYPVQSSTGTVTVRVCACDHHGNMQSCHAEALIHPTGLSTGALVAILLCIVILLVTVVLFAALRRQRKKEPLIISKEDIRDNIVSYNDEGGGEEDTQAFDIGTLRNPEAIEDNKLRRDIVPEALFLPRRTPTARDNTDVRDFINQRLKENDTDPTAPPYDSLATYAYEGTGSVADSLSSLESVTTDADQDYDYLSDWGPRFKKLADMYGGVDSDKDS
# Chain of UniProt P21796 (P21796 whole entry): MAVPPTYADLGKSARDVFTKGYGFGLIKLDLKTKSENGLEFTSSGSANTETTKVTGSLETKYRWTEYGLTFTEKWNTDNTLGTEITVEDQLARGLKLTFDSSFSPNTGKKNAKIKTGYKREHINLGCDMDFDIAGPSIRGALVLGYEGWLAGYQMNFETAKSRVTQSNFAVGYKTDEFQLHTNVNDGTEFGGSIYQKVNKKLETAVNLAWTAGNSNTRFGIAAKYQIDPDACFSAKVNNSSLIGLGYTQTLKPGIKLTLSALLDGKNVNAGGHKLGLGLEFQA
# Chain of UniProt Q5T9A4 (Q5T9A4 whole entry): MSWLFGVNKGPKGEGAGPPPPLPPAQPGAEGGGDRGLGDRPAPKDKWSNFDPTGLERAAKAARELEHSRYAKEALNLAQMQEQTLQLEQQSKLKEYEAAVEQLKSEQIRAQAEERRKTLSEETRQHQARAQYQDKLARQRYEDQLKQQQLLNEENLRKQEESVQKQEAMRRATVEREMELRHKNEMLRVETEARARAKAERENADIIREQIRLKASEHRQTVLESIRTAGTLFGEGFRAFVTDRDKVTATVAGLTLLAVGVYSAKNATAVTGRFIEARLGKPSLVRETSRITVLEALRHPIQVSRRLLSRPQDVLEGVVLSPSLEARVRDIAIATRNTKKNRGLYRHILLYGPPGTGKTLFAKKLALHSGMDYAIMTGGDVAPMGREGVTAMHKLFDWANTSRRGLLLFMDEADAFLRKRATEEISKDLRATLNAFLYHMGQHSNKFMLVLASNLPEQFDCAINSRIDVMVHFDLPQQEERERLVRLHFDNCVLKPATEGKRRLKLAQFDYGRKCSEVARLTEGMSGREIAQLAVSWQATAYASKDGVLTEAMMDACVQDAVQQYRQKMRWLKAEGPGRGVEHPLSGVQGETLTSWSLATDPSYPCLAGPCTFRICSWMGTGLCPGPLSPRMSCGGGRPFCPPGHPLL
row,Target,lysine labeling ratio R10:1
1,CTNNA1 (lysine site: K199) (UniProt P35221),1.43 (active)
2,KRT18 (lysine site: K426) (UniProt P05783),9.55 (inactive)
3,MAP4 (lysine site: K933) (UniProt P27816),1.9 (active)
4,UniProt Q16181 (lysine site: K373),2.37 (inactive)
5,IARS (lysine site: K132) (UniProt P41252),1.68 (active)
6,NUCB1 (lysine site: K364) (UniProt Q02818),2.75 (inactive)
7,INSR (lysine site: K903) (UniProt P06213),2.04 (inactive)
8,IGSF3 (lysine site: K373) (UniProt O75054),3.12 (inactive)
9,UniProt Q29980 (lysine site: K190),1.17 (active)
10,UniProt Q9BZM4 (lysine site: K148),2.1 (inactive)
11,ATAD3B (lysine site: K46) (UniProt Q5T9A4),3.54 (inactive)
12,UniProt P55285 (lysine site: K418),1.1 (active)
13,EEF1G (lysine site: K132) (UniProt P26641),1.81 (active)
14,SERBP1 (lysine site: K303) (UniProt Q8NC51),2.74 (inactive)
15,SLC39A10 (lysine site: K66) (UniProt Q9ULF5),0.9 (active)
16,GPC1 (lysine site: K277) (UniProt P35052),2.26 (inactive)
17,SERBP1 (lysine site: K68) (UniProt Q8NC51),5.36 (inactive)
18,CLTC (lysine site: K1264) (UniProt Q00610),1.58 (active)
19,TKT (lysine site: K16) (UniProt P29401),2.68 (inactive)
20,IGF1R (lysine site: K892) (UniProt P08069),3.9 (inactive)
21,UniProt Q8WXI7 (lysine site: K13676),3.84 (inactive)
22,NEGR1 (lysine site: K52) (UniProt Q7Z3B1),4.69 (inactive)
23,VDAC1 (lysine site: K274) (UniProt P21796),0.919 (active)
